Laboratory results from ChEMBL document CHEMBL2218924, “A broad activity screen in support of a chemogenomic map for kinase signalling research and drug discovery” (Biochem J, 2013).

Tests used:
[1] = target: T1, Ephrin type-B receptor 1 (Homo sapiens) (UniProt P54762); conditions: at 10 µM
T1 sequence (whole entry): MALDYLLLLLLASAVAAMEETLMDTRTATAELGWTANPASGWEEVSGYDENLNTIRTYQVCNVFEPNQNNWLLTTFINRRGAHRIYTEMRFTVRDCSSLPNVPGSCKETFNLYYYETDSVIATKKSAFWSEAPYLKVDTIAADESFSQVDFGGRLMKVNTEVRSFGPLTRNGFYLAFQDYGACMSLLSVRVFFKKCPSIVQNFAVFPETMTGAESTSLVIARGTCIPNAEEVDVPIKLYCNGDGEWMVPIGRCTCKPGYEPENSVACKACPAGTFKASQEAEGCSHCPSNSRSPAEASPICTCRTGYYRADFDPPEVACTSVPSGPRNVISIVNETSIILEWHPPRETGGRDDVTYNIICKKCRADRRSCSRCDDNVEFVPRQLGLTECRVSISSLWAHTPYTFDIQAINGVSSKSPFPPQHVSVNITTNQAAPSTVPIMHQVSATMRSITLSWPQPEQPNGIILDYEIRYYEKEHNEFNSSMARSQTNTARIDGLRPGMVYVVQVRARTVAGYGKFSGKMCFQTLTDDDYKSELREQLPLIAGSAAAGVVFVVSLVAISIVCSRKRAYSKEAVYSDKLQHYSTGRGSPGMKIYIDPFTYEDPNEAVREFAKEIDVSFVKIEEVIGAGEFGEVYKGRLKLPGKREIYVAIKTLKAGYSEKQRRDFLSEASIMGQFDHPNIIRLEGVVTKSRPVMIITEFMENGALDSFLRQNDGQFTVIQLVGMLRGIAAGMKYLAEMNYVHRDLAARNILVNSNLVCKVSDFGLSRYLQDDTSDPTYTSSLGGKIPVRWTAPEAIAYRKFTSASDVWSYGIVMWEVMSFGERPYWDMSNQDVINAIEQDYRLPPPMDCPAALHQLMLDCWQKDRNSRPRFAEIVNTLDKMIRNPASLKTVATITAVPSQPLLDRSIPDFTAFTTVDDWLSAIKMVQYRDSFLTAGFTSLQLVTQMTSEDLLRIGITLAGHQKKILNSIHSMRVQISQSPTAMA

[2] = target: T2, Ephrin type-B receptor 2 (Homo sapiens) (UniProt P29323); conditions: at 1 µM
T2 sequence (whole entry): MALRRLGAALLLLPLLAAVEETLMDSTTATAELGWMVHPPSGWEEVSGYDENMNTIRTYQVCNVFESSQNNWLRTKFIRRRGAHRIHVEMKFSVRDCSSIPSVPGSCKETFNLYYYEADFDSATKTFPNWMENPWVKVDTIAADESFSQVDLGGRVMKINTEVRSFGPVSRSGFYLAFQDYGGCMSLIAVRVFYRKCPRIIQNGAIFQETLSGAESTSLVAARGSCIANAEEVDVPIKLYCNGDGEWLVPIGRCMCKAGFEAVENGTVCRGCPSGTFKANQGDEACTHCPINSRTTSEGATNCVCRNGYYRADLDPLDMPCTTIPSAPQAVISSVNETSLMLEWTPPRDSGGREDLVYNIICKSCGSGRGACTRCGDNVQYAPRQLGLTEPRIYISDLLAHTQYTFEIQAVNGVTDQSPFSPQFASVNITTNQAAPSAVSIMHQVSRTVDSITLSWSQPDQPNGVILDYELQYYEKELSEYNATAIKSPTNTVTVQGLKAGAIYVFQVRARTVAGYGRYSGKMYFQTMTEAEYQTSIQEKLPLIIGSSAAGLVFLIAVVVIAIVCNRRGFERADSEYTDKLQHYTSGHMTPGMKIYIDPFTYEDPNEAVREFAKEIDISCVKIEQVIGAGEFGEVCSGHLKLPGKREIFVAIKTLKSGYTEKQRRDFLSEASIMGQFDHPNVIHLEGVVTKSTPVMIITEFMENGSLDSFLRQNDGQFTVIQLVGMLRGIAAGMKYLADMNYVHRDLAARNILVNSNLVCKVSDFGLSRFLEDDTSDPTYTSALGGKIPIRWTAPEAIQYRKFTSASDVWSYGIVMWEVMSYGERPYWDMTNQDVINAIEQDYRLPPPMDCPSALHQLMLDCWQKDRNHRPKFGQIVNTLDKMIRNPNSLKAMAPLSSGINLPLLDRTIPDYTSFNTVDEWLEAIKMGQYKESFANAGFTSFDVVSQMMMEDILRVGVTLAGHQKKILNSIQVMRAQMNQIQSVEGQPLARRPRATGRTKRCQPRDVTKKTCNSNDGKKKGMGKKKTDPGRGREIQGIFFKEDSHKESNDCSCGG

[3] = target: T2, Ephrin type-B receptor 2 (Homo sapiens); conditions: at 10 µM
[4] = target: T3, Ephrin type-B receptor 3 (Homo sapiens) (UniProt P54753); conditions: at 1 µM
T3 sequence (whole entry): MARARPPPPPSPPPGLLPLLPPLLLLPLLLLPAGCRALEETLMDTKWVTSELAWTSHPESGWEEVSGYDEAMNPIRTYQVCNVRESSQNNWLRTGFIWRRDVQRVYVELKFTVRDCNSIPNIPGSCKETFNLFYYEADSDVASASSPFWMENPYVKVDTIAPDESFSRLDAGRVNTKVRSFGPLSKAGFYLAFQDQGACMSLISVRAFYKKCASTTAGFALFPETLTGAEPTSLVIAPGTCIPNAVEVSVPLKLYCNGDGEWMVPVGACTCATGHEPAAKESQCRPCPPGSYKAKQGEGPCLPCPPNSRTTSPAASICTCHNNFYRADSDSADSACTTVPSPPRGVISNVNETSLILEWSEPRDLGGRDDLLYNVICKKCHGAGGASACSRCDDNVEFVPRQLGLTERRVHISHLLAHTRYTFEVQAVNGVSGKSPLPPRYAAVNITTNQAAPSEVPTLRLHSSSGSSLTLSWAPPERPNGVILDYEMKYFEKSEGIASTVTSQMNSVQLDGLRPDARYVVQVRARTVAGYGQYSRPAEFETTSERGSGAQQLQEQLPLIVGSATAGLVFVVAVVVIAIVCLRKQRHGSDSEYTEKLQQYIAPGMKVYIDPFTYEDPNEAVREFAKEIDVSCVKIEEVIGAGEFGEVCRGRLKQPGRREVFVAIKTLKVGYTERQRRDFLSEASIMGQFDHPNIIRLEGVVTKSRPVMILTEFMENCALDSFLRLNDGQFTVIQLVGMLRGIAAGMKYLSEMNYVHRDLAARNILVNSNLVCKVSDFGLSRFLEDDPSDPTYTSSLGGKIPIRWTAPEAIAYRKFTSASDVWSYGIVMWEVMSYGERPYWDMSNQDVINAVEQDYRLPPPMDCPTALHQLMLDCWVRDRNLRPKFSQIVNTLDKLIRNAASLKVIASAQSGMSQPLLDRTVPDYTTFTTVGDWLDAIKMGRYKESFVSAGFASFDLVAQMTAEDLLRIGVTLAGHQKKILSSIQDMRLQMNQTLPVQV

[5] = target: T3, Ephrin type-B receptor 3 (Homo sapiens); conditions: at 10 µM
[6] = target: T4, Ephrin type-B receptor 4 (Homo sapiens) (UniProt P54760); conditions: at 1 µM
T4 sequence (whole entry): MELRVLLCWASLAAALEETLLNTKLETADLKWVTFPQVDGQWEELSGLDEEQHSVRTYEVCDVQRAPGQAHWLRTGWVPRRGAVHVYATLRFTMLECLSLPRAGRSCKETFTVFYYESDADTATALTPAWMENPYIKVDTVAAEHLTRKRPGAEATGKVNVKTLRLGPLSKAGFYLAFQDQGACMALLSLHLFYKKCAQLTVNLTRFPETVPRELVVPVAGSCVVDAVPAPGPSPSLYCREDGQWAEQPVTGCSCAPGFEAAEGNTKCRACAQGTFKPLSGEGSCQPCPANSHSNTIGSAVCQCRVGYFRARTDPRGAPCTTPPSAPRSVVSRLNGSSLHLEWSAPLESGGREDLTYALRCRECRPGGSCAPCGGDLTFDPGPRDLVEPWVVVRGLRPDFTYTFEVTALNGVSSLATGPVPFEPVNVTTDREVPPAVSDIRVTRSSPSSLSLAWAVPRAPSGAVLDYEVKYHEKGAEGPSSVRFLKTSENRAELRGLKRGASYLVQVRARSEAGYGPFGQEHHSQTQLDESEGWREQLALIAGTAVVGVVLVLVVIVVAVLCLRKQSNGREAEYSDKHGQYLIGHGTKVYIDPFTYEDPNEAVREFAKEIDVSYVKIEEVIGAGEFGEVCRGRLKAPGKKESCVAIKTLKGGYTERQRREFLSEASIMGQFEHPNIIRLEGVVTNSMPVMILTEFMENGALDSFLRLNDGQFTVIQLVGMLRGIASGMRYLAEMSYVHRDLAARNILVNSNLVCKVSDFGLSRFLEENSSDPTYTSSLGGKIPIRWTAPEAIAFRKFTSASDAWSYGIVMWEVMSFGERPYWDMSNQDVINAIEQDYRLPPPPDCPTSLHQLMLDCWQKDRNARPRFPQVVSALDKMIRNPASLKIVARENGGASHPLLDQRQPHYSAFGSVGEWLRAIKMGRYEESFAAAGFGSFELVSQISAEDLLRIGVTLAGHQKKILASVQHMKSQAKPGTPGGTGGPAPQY

[7] = target: T4, Ephrin type-B receptor 4 (Homo sapiens); conditions: at 10 µM
[8] = target: Receptor tyrosine-protein kinase erbB-4 (Homo sapiens) (UniProt Q15303); conditions: at 1 µM
[9] = target: Receptor tyrosine-protein kinase erbB-4 (Homo sapiens) (UniProt Q15303); conditions: at 10 µM
[10] = target: Focal adhesion kinase 1 (Homo sapiens) (UniProt Q05397); conditions: at 1 µM
[11] = target: Focal adhesion kinase 1 (Homo sapiens) (UniProt Q05397); conditions: at 10 µM
[12] = target: Fibroblast growth factor receptor 1 (Homo sapiens) (UniProt P11362); conditions: at 1 µM
[13] = target: Fibroblast growth factor receptor 1 (Homo sapiens) (UniProt P11362); conditions: at 10 µM
[14] = target: Fibroblast growth factor receptor 2 (Homo sapiens) (UniProt P21802); conditions: at 1 µM
[15] = target: Fibroblast growth factor receptor 2 (Homo sapiens) (UniProt P21802); conditions: at 10 µM
[16] = target: Fibroblast growth factor receptor 3 (Homo sapiens) (UniProt P22607); conditions: at 1 µM
[17] = target: Fibroblast growth factor receptor 3 (Homo sapiens) (UniProt P22607); conditions: at 10 µM
[18] = target: Fibroblast growth factor receptor 4 (Homo sapiens) (UniProt P22455); conditions: at 1 µM
[19] = target: Fibroblast growth factor receptor 4 (Homo sapiens) (UniProt P22455); conditions: at 10 µM
[20] = target: Tyrosine-protein kinase Fer (Homo sapiens) (UniProt P16591); conditions: at 1 µM

Focal adhesion kinase 1 (Homo sapiens), sequence (Q05397 2-1052 limits assumed): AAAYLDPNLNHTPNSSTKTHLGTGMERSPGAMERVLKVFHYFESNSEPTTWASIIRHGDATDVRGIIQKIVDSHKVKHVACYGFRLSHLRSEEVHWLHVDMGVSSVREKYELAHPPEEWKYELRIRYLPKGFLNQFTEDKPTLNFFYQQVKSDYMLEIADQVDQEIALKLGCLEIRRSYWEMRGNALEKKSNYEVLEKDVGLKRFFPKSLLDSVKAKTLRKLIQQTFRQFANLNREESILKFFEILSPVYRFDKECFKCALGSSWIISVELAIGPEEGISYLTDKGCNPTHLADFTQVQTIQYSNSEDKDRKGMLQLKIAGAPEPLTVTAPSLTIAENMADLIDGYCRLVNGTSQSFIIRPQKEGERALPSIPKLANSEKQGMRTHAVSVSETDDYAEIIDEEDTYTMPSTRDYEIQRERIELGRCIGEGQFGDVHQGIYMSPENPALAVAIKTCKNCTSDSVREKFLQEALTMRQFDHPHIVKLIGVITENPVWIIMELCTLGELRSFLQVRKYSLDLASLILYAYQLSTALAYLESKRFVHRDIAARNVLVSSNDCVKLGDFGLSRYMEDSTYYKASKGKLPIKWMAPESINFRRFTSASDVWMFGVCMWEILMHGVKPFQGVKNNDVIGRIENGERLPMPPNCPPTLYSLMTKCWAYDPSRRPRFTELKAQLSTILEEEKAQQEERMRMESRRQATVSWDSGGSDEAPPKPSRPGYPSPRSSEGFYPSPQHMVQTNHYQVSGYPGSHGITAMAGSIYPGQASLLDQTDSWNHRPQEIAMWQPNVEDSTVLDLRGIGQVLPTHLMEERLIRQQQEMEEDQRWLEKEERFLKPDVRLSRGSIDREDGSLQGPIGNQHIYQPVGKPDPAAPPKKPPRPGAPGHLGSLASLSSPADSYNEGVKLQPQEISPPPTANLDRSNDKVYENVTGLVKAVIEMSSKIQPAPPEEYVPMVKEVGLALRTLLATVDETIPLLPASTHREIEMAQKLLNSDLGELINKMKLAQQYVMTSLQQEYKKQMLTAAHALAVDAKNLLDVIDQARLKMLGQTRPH
Fibroblast growth factor receptor 2 (Homo sapiens), sequence (P21802 22-821 limits assumed): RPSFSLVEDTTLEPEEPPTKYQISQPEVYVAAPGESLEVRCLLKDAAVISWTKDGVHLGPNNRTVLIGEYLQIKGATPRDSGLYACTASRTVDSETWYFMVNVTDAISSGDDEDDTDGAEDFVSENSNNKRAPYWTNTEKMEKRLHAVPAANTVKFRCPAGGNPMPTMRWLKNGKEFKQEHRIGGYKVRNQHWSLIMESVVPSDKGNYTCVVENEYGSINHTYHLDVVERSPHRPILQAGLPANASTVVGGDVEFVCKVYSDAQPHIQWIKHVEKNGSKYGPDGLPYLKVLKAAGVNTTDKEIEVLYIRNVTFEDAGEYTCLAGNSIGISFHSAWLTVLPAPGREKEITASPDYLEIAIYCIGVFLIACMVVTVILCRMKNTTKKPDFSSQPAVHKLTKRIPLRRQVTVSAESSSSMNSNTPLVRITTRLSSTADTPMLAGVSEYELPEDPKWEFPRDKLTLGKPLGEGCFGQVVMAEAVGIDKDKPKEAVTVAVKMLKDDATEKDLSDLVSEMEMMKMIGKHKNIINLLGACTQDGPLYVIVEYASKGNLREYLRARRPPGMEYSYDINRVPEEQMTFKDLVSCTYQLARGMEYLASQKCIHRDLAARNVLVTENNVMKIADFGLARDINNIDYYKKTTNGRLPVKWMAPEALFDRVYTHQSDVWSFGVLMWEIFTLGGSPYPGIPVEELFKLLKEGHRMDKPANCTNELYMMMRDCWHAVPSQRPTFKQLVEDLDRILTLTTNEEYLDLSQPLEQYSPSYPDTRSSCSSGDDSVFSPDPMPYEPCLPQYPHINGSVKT
Fibroblast growth factor receptor 1 (Homo sapiens), sequence (P11362 22-822 limits assumed): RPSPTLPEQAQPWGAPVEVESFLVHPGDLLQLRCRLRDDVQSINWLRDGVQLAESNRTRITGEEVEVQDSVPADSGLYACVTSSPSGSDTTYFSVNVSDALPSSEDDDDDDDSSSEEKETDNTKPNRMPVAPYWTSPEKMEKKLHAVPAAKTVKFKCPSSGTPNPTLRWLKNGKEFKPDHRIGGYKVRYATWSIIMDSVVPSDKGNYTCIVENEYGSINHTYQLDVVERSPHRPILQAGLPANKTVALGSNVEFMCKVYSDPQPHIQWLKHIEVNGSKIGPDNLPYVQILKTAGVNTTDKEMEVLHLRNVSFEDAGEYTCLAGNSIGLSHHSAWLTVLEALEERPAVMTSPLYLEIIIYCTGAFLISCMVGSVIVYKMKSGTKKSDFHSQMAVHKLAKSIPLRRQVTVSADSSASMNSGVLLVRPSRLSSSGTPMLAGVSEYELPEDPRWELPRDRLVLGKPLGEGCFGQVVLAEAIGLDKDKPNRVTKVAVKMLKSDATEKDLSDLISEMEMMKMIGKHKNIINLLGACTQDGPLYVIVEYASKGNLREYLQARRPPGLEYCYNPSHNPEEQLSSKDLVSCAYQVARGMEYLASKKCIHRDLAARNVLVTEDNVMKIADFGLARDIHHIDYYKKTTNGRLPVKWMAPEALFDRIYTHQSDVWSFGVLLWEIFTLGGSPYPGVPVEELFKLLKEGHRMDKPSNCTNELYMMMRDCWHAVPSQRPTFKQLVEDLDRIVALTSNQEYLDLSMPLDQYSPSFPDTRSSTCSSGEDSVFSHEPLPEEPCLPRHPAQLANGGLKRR
Receptor tyrosine-protein kinase erbB-4 (Homo sapiens), sequence (Q15303 whole entry): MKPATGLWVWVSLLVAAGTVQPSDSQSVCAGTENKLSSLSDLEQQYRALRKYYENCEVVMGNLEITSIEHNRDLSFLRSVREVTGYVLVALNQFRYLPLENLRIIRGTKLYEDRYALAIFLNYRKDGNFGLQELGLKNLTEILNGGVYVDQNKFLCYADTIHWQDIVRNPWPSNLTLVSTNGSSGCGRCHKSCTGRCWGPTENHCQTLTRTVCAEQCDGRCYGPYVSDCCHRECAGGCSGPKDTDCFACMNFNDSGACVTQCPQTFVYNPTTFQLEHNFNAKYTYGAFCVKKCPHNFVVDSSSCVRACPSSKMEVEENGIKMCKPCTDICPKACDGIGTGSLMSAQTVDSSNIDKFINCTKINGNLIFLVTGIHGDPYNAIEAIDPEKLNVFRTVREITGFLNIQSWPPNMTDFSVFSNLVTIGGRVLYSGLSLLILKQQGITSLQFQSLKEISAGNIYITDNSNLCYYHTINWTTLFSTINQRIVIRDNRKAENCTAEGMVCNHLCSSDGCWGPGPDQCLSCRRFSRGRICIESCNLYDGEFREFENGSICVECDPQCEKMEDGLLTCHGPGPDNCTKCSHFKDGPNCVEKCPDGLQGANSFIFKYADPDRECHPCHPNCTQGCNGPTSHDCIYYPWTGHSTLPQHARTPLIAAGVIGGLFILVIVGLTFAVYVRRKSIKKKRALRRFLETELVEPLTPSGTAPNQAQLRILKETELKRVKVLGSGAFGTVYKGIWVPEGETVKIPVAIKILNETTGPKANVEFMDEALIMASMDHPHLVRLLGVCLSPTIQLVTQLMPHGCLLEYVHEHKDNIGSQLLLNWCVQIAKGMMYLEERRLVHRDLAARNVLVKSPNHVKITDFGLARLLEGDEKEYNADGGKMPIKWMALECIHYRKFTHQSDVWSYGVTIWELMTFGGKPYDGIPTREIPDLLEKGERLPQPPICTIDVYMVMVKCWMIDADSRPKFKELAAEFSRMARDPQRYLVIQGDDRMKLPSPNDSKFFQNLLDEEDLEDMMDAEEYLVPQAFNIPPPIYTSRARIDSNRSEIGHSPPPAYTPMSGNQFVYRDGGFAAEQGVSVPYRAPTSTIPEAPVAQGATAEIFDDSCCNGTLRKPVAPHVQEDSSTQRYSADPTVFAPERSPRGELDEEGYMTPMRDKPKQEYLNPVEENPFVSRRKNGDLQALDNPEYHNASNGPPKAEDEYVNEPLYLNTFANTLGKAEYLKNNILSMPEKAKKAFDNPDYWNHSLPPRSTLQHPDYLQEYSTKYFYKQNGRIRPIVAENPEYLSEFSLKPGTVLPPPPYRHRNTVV
Fibroblast growth factor receptor 3 (Homo sapiens), sequence (P22607 23-806 limits assumed): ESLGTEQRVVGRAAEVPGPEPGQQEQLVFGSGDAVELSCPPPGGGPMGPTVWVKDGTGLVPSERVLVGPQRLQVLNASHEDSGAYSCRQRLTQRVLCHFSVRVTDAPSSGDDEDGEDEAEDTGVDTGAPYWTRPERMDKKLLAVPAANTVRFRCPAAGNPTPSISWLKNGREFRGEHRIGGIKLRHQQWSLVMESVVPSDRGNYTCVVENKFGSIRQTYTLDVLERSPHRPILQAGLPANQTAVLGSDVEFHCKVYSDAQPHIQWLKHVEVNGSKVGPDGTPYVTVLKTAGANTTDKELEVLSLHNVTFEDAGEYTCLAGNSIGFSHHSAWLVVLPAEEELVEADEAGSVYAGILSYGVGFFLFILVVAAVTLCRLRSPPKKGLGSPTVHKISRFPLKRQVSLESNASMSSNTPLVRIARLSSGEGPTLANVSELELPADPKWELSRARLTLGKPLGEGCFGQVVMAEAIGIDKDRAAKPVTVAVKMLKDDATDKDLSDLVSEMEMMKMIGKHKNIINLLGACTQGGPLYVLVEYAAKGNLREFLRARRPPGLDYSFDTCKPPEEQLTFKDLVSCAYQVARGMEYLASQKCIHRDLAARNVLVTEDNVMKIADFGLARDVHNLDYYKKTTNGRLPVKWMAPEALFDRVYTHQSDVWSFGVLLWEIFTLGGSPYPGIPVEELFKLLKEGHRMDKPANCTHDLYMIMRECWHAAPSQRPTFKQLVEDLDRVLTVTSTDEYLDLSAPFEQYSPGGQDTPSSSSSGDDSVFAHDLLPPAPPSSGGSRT

| Structure (SMILES) | residual activity [1] | residual activity [2] | residual activity [3] | residual activity [4] | residual activity [5] | residual activity [6] | residual activity [7] | residual activity [8] | residual activity [9] | residual activity [10] | residual activity [11] | residual activity [12] | residual activity [13] | residual activity [14] | residual activity [15] | residual activity [16] | residual activity [17] | residual activity [18] | residual activity [19] | residual activity [20] |
| --- | --- | --- | --- | --- | --- | --- | --- | --- | --- | --- | --- | --- | --- | --- | --- | --- | --- | --- | --- | --- |
| Cc1nc(-c2ccccc2)c(-c2ccncc2)o1 | 55% | 36% | 31% | 126% (inactive) | 107% | 105% | 79% | 118% | 110% | 111% | 98% | 120% | 83% | 86% | 74% | 121% | 114% | 109% | 99% | 101% |
| CN(C)c1ccc(/C=C2\C(=O)Nc3ccccc32)cc1 | 80% | 112% | 130% | 108% (inactive) | 123% | 97% | 121% | 115% | 82% | 82% | 62% | 61% | 10% | 94% | 38% | 89% | 64% | 122% | 110% | 109% |
| CC#CC(=O)Nc1cc2c(Nc3ccc(F)c(Cl)c3)ncnc2cn1 | 98% | 110% | 107% | 115% (inactive) | 102% | 87% | 108% | 16% | 14% | 133% | 99% | 97% | 80% | 91% | 113% | 86% | 125% | 116% | 96% | 108% |
